NadD inh = inhibitors of S. aureus NadD, primary screen, biochemical, colorimetric, uHTS; hit rate 0.78% among 360,000; purified NadD enzyme, colorimetric absorbance read-out; Nicotinate-nucleotide adenylyltransferase NadD (Staphylococcus aureus N315); inhibition, % at 20 µM; in the data active means inhibition above about 26%
FAS-TE inh = FAS thioesterase domain inhibitors, primary screen, biochemical, fluorescence intensity, uHTS; inhibition, % at 15 µM; Fatty acid synthase (Homo sapiens), P49327; recombinant FAS-TE, OMFH fluorogenic substrate, fluorescence endpoint; hit rate 0.67% among 360,000;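 active means compounds whose normalised, plate-corrected inhibition of enzyme fluorescence in the single-dose primary screen is 50% or more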;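 further: 0% = DMSO with enzyme and 100% = substrate without enzyme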
Myeloid diff MLP = induction of myeloid progenitor differentiation, primary screen, cell-based, flow cytometry, MLPCN library. ER-HoxA9 myeloid progenitors, lysozyme-GFP differentiation. calls only at 10 µM. hit rate 1% among 360,000;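 active means normalized GFP-positive differentiation at or above the plate's own cutoff, the solvent-only control mean plus 3 SD; inconclusive means no clear call, values can overlap the other calls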;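 further: cells exposed to compound for four days before flow analysis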
CRFBP-R2 block = antagonists of CRF-BP/CRF-R2 complex, primary screen, cell-based, HEK293, calcium dye fluorescence, uHTS | hit rate 0.59% among 350,000 | CRF-induced calcium fluorescence | AID 588475, 2011 | inhibition, % at 11.8 µM;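 active means inhibition of the ligand-induced calcium signal above about 50% at the single tested concentration, limit read from the data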
NRP1-CendR mod = modulators of CendR peptide binding to NRP-1, primary screen, biochemical, fluorescence polarization, uHTS | Neuropilin-1 (Homo sapiens), O14786 | inhibition, % at 25 µM | FAM-RPARPAR peptide binding to NRP-1 | hit rate 0.85% among 360,000;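 active means inhibition or corrected inhibition above about 18%, plus a signal ratio from 0.5 to 1.5, limit read from the data, passing the limit was not always enough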
Numbers without * were called inactive. Only some compounds are listed: those with a hit (about 3.6% of all), similar ones and a draw of the others.

For CCN(CC)S(=O)(=O)c1ccc(N=NC2=C(O)CCCC2=O)cc1 the results were NadD inh -3.7, FAS-TE inh -9.5, Myeloid diff MLP inactive, CRFBP-R2 block 2.8 and NRP1-CendR mod 26.3*.
`CCn1c(=O)c(C(=O)NCCNCCO)c(O)c2ccccc21` gave NadD inh -1.9, FAS-TE inh -1.1, Myeloid diff MLP inactive, CRFBP-R2 block -8.3 and NRP1-CendR mod 36.6*.
For COc1ccc(S(=O)(=O)N2CCOC2CNC(=O)C(=O)NCCc2ccccc2)cc1OC (stereo not drawn) the results were NadD inh -0.1, FAS-TE inh -5.7, Myeloid diff MLP inactive, CRFBP-R2 block -23.1 and NRP1-CendR mod -5.9.
`COc1ccc(C(=O)N(C)CCOc2ccc(Cl)cc2)cc1S(=O)(=O)N1CCCC1` gave NadD inh 2.7, FAS-TE inh 1.7, Myeloid diff MLP inactive, CRFBP-R2 block -11.3 and NRP1-CendR mod -0.7.
CCC1=C(Nc2ccccc2)COC1=O was read as NadD inh -1.1, FAS-TE inh -9.9, Myeloid diff MLP inactive, CRFBP-R2 block -4.2 and NRP1-CendR mod -6.6.
For CCc1nc(NCCC(C)C)c(C#N)c2c1CCCC2 the results were NadD inh 0.4, FAS-TE inh 14.6, Myeloid diff MLP inactive, CRFBP-R2 block 58.6* and NRP1-CendR mod 5.1.
`COCCn1nnnc1SCC(=O)c1ccc(F)cc1` gave NadD inh -0.2, FAS-TE inh -4.3, Myeloid diff MLP inactive, CRFBP-R2 block 11.6 and NRP1-CendR mod -2.8.
COc1ccc(OC)c(-c2csc(NC(=O)C3=NN(c4ccccc4)C(=O)CC3)n2)c1 was read as NadD inh 18.3, FAS-TE inh 27.6, Myeloid diff MLP inactive, CRFBP-R2 block 0.6 and NRP1-CendR mod 2.4.
Screening Cc1ccc(S(=O)(=O)Nc2cc(Cl)c(O)cc2C)cc1 returned NadD inh 0.0, FAS-TE inh -8.6, Myeloid diff MLP inactive, CRFBP-R2 block -24.1 and NRP1-CendR mod -1.4.
Screening COC(=O)CC1SC(=O)NC1=Nc1ccc(OC)cc1 (stereo not drawn) returned NadD inh -1.2, FAS-TE inh -6.8, Myeloid diff MLP inactive, CRFBP-R2 block 73.3* and NRP1-CendR mod -5.6.
COc1ccc(C(C)=O)cc1CSc1nnnn1-c1ccc(O)cc1 was read as NadD inh -7.9, FAS-TE inh 1.7, Myeloid diff MLP inactive, CRFBP-R2 block 27.5 and NRP1-CendR mod 4.0.
`Cc1ccc(NC(=O)c2ccc3c(c2)S(=O)(=O)c2ccccc2C3=O)cc1S(=O)(=O)N1CCOCC1` gave NadD inh 5.9, FAS-TE inh 3.0, Myeloid diff MLP inactive, CRFBP-R2 block 0.7 and NRP1-CendR mod 28.6*.
Screening Cc1ccc([C@@H]2CC=C(C(=O)O)[C@H](c3ccc(C(C)(C)C)cc3)N2S(=O)(=O)c2ccc(C)cc2)cc1 returned NadD inh 21.2, FAS-TE inh 18.9, Myeloid diff MLP inactive, CRFBP-R2 block 24.8 and NRP1-CendR mod -23.3.
Screening COc1ccc(COc2cc(-c3cccc(OC)c3)nc3ccc(NC(=O)c4ccc(N(C)C)cc4)cc23)cc1 returned NadD inh 26.7, FAS-TE inh 25.6, Myeloid diff MLP inconclusive, CRFBP-R2 block 6.3 and NRP1-CendR mod 28.2*.
For CC1CCCCC1NC(=O)CCCCn1c(=O)[nH]c2ccsc2c1=O (stereo not drawn) the results were NadD inh -0.3, FAS-TE inh -0.4, Myeloid diff MLP active, CRFBP-R2 block 3.6 and NRP1-CendR mod -0.2.
`CC1(Oc2ccccc2-c2ccn[nH]2)CCN(Cc2ccc(OC(F)(F)F)cc2)C1` (stereo not drawn) gave NadD inh -6.5, FAS-TE inh 2.1, Myeloid diff MLP inactive and NRP1-CendR mod -14.1.
Screening COC(=O)CC1SC(=O)NC1=Nc1ccc(O)cc1 (stereo not drawn) returned NadD inh -1.9, FAS-TE inh -1.6, Myeloid diff MLP inactive, CRFBP-R2 block -20.4 and NRP1-CendR mod 8.4.
`COc1ccc(S(=O)(=O)N2CCOC2CNC(=O)C(=O)NCCc2ccccc2)cc1C` (stereo not drawn) gave NadD inh -5.8, FAS-TE inh 0.6, Myeloid diff MLP inactive, CRFBP-R2 block 139.6* and NRP1-CendR mod -1.6.
For CC(C)[N+]1=C2C=CC=CC=C2SC12C([N+](=O)[O-])=CC(=[N+]([O-])[O-])C=C2[N+](=O)[O-] (stereo not drawn) the results were NadD inh 5.6, FAS-TE inh -4.9, Myeloid diff MLP active, CRFBP-R2 block 3.0 and NRP1-CendR mod 8.6.
For CC12CC3CC(C)(C1)CC(C(=O)NNC(=O)c1ccncc1)(C3)C2 the results were NadD inh 1.9, FAS-TE inh -2.9, Myeloid diff MLP inactive, CRFBP-R2 block 66.2* and NRP1-CendR mod 0.1.
`CS(=O)(=O)N1CCc2cc(C(=O)N3CCN(c4ccccc4F)CC3)ccc21` gave NadD inh -1.9, FAS-TE inh -4.2, Myeloid diff MLP active, CRFBP-R2 block -2.0 and NRP1-CendR mod 18.0.
`NNC(=S)NC1CCS(=O)(=O)C1` (stereo not drawn) gave NadD inh 2.2, FAS-TE inh -4.4, Myeloid diff MLP inactive, CRFBP-R2 block 108.3* and NRP1-CendR mod 4.1.
For CC1(C)CC(N2CCCCC2)=CC(=[N+]2CCCCC2)C1 the results were NadD inh 7.5, FAS-TE inh -3.9, Myeloid diff MLP active, CRFBP-R2 block 9.0 and NRP1-CendR mod -0.9.
`Cc1cccc(C)c1NC(=O)NC1(C(=O)N2CCCC2)CCCCC1` gave NadD inh -5.9, FAS-TE inh -5.6, Myeloid diff MLP inactive, CRFBP-R2 block 9.9 and NRP1-CendR mod 10.6.
O=C(COC(=O)c1ccccc1SCC(=O)N1CCCC1)Nc1ccccc1C(F)(F)F was read as NadD inh 1.5, FAS-TE inh -4.0, Myeloid diff MLP inactive, CRFBP-R2 block 1.1 and NRP1-CendR mod 32.5*.
Screening Cc1ccc(CS(=O)(=O)c2ccc(C(=O)N3CCCCC3)cc2[N+](=O)[O-])cc1 returned NadD inh -1.2, FAS-TE inh -0.8, Myeloid diff MLP inactive, CRFBP-R2 block 4.7 and NRP1-CendR mod 2.9.
`C=CCn1c(N)cc(=O)nc1SC(C)C(=O)Nc1cccc2ccccc12` (stereo not drawn) gave NadD inh -2.6, FAS-TE inh -8.5, Myeloid diff MLP inactive, CRFBP-R2 block 15.2 and NRP1-CendR mod 21.6*.
O=C(c1ccc(C(F)(F)F)cc1)N1CCC(=O)N(C(CO)Cc2ccccc2)CC1 (stereo not drawn) was read as NadD inh 1.4, FAS-TE inh 16.2, Myeloid diff MLP inactive, CRFBP-R2 block -10.7 and NRP1-CendR mod 26.5*.

Source: PubChem BioAssay
